# Measurements taken from PubChem BioAssay (Tox21).
# Results filed as inconclusive are left out. A call without a number means that no potency is given here. Values without a mark were called inactive. Activity calls are given as the source filed them. Unless noted, the call rests on the fitted dose curve; in most records, active means well fitted curve in the direction sought with a large enough effect in the repeat runs; inconclusive means weak or mixed curves; inactive means no such curve, though single readings can be large; an effect the other way counts as inactive or inconclusive.
# What was measured:
# [1] = qHTS assay to identify small molecule antagonists of the vitamin D receptor (VDR) signaling pathway - cell viability counter screen (AID 743225); further: nearly all actives have a fitted effect of over 50% in size
# How it was run: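 Read-out: CellTiter-Glo luminescence measured 30 min after reagent addition at room temperature. Cells were VDR-bla HEK 293T exposed 16 h at 37C, 5% CO2, to compound with 3 nM final calcitriol agonist.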
# [2] = qHTS assay to identify small molecule agonists of the NFkB signaling pathway (AID 1159509; active means well fitted curve in the direction sought with a large enough effect in the signal ratio in the repeat runs, not every such curve was filed as active; the % refers to the signal ratio; further: series mostly up to about 61 µM)
# How it was run: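 Agonist activity was read as beta-lactamase-driven FRET change (460 and 530 nm emission, 405 nm excitation) following 1.5 hr substrate loading at room temperature. Beforehand, ME-180 NFkB-bla reporter cells were treated with compounds for 5 hr at 37 C.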
# [3] = qHTS assay to identify small molecule agonists of the NFkB signaling pathway - cell viability counter screen (AID 1159515; calls by dose curve; further: nearly all actives have a fitted effect of over 55% in size; further: potency means the concentration at half of the fitted maximal effect)
# How it was run: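 Cells are seeded (2,000 NFkB-bla ME-180 per well), rested overnight, and dosed with DMSO-dissolved compounds for 5 hr at 37 C. Viability is then read by CellTiter-Glo luminescence after 30 min at room temperature.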
# [4] = qHTS assay to identify small molecule agonists of the endoplasmic reticulum stress response signaling pathway (AID 1159516; active means well fitted activation curve with a large enough effect in the signal ratio in the repeat runs, not every such curve was filed as active; the % refers to the signal ratio; further: potency means the concentration at half of the fitted maximal effect)
# How it was run: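 Cells are seeded at 1,500 per well and incubated overnight. Compounds in DMSO are added for 5 hr at 37 C, then beta-lactamase FRET substrate for 2 hr at room temperature, and fluorescence at 460 and 530 nm is measured.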
# [5] = qHTS assay to identify small molecule antagonists of the retinoid-related orphan receptor gamma (ROR-gamma) signaling pathway - cell viability counter screen (AID 1159520); further: nearly all actives have a fitted effect of over 50% in size; further: potency means the concentration at half of the fitted maximal effect
# How it was run: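 Tet-on ROR gamma CHO cells were given compounds for 2 hr, then doxycycline hyclate at 1 uM final, and incubated 16 hr at 37 C. Viability was measured as ATP content by CellTiter-Glo luminescence.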
# [6] = target: Nuclear receptor ROR-gamma (Homo sapiens) (UniProt P51449); assay: qHTS assay to identify small molecule antagonists of the retinoid-related orphan receptor gamma (ROR-gamma) signaling pathway (AID 1159521; further: nearly all actives have a fitted effect of over 50% in size; further: potency means the concentration at half of the fitted maximal effect)
# How it was run: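 CHO Tet-on RORγ, RORE-luc reporter. Cpd 2 h pre-incubation, then dox hyclate 1 uM final, 16 h, 37 C/5% CO2. ONE-Glo luminescence; decrease = antagonist.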
# [7] = qHTS assay to identify small molecule agonists of the AP-1 signaling pathway - cell viability counter screen (AID 1159525; calls by dose curve; further: nearly all actives have a fitted effect of over 55% in size; further: potency means the concentration at half of the fitted maximal effect)
# How it was run: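 Same-well cytotoxicity counter screen of the Tox21 10K library in ME-180 cells. The readout is ATP-dependent luminescence after 5 h compound treatment. Data are normalised to DMSO and tetra n-octyl ammonium bromide controls.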
# [8] = target: Retinoic acid receptor RXR-alpha (Homo sapiens) (UniProt P19793); assay: qHTS assay to identify small molecule agonists of the RXR signaling pathway (AID 1159527; calls by dose curve; further: nearly all actives have a fitted effect of over 35% in size)
# Chain of Retinoic acid receptor RXR-alpha (Homo sapiens) (P19793 whole entry, looked up): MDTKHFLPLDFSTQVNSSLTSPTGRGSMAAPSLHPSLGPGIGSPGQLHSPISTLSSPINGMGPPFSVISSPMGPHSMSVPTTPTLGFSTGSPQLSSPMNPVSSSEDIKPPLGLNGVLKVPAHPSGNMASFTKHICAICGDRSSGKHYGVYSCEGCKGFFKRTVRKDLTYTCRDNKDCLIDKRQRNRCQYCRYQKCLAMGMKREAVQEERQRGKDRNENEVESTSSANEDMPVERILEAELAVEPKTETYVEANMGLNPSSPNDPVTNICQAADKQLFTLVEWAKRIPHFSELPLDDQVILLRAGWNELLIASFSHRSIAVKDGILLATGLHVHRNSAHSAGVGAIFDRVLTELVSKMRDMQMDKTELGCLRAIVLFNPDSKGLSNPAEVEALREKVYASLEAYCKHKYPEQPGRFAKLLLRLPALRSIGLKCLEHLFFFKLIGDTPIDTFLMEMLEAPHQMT
# How it was run: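 Read-out: beta-lactamase FRET ratio (405 nm excitation, 460 and 530 nm emission) after 2 hr substrate loading at room temperature. Cells were RXR-alpha-UAS-bla HEK 293T treated with compounds for 16 hr in 2% charcoal-stripped FBS medium.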
# [9] = qHTS assay to identify small molecule antagonists of the retinoic acid receptor (RAR) signaling pathway (AID 1159552; further: nearly all actives have a fitted effect of over 50% in size; further: potency means the concentration at half of the fitted maximal effect)
# How it was run: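 Cells of the C3RL4 line were seeded, incubated overnight, then dosed with compounds in DMSO followed immediately by retinol (1 uM final). Six hours later luciferase detection reagent went in; signal was measured after 30 min at RT.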
# [10] = qHTS assay to identify small molecule agonists of the retinoic acid receptor (RAR) signaling pathway (AID 1159553); further: potency means the concentration at half of the fitted maximal effect
# How it was run: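 Seed C3RL4 reporter cells at 1,000 per well and incubate overnight at 37 C. Add compounds in DMSO, incubate 6 hr. Add luciferase reagent, wait 30 min at room temperature, read luminescence.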
# [11] = qHTS assay to identify small molecule agonists of the AP-1 signaling pathway (AID 1159526; calls by dose curve)
# [12] = qHTS assay to identify small molecule agonists of the RXR signaling pathway - cell viability counter screen (AID 1159529)
# How it was run: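 HEK 293T RXRa-bla cells, 2% CS-FBS; 5 h settle; cpd 16 h 37 C, 5% CO2; CellTiter-Glo 30 min RT, luminescence. Tetraoctyl ammonium bromide as positive control.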
# [13] = qHTS assay to identify small molecule antagonists of the retinoid acid receptor (RAR) signaling pathway - cell viability counter screen (AID 1159551); further: nearly all actives have a fitted effect of over 35% in size; further: potency means the concentration at half of the fitted maximal effect
# How it was run: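 Cells (C3RL4) are plated, incubated overnight, dosed with compound in DMSO, then given retinol at 1 uM final. After 6 h at 37 C, CellTiter-Glo is added and luminescence read following 30 min at room temperature.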
# [14] = qHTS assay to identify small molecule antagonists of the estrogen related receptor (ERR) signaling pathway - cell viability counter screen (AID 1224818); further: series mostly up to about 46 µM
# How it was run: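 ERR cells, 2,000/well; 6 h settle at 37 C/5% CO2; compound pin transfer (DMSO); 17.5 h at 37 C; CellTiter-Fluor, 30 min, fluorescence read.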
# [15] = qHTS assay to identify small molecule antagonists of the estrogen related receptor (ERR) signaling pathway (AID 1224819; further: nearly all actives have a fitted effect of over 50% in size; further: potency means the concentration at half of the fitted maximal effect)
# How it was run: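 qHTS in ERR cells, 2,000/well, 1536 format. Cpd (DMSO) added after 6 h settle, 18 h 37 C. One-Glo luminescence, 30 min RT.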
# [16] = qHTS assay to identify small molecule agonists of the estrogen related receptor (ERR) signaling pathway (AID 1224820)
# How it was run: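 After 6 h plating (2,000 cells/well) and 18 h compound treatment at 37 C, ERR cells were lysed with One-Glo and luminescence read after 30 min at room temperature.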
# [17] = test system: estrogen-related receptor alpha (ERRalpha) with PGC-1alpha coactivator, human; assay: qHTS assay to identify small molecule antagonists of the estrogen related receptor signaling pathway with the pleiotropic PPARgamma coactivator (PGC) (AID 1224821; calls by dose curve; further: nearly all actives have a fitted effect of over 50% in size; further: potency means the concentration at half of the fitted maximal effect)
# How it was run: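 Luminescence from One-Glo luciferase reagent (30 min, room temperature) measured after 18 h compound treatment at 37 °C. Cells carry the PGC/ERR reporter and were seeded 6 h prior to dosing.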
# [18] = qHTS assay to identify small molecule antagonists of the estrogen related receptor signaling pathway with the pleiotropic PPARgamma coactivator (PGC) cell viability counter screen (AID 1224822;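 further: series mostly up to about 46 µM; viability read after 17.5 h compound exposure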)
# How it was run: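 Multiplexed viability counter screen run in PGC/ERR cells treated with compounds for 17.5 h at 37 C; live-cell protease signal measured by CellTiter-Fluor fluorescence.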
# [19] = qHTS assay to identify small molecule agonists of the estrogen related receptor signaling pathway with the pleiotropic PPARgamma coactivator (PGC) (AID 1224823)
# How it was run: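 Luminescence from One-Glo reagent (30 min, room temperature) was read after 18 h compound treatment at 37 C of PGC/ERR cells plated 6 h beforehand; compounds delivered in DMSO by pin tool.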
# [20] = qHTS assay to identify small molecule agonists of the endoplasmic reticulum stress response signaling pathway - cell viability counter screen (AID 1159517; calls by dose curve)
# How it was run: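 In parallel with the ESRE reporter read, cytotoxicity was scored by CellTiter-Glo luminescence (30 min, room temperature) on HeLa ESRE-bla cells dosed for 5 hr.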
SMILES,Potency [1],outcome [2],Potency [3],Potency [4],Potency [5],Potency [6],Potency [7],Potency [8],Potency [9],Potency [10],outcome [11],Potency [12],Potency [13],outcome [14],Potency [15],outcome [16],Potency [17],outcome [18],outcome [19],Potency [20]
Cc1cc(CCCOc2c(C)cc(-c3noc(C(F)(F)F)n3)cc2C)on1,inactive,inactive,inactive,inactive,inactive,inactive,inactive,inactive,inactive,inactive,,,,,,,,,,
CC1=C2[C@@H]([C@H](C)CC[C@H]2/C=C(\C)C(=O)O)[C@H](O)C1,inactive,inactive,inactive,inactive,inactive,inactive,inactive,,,,inactive,inactive,inactive,,,,,,,
CCC1CCC(CCC(=O)O)C1 (centres undefined),,inactive,inactive,inactive,inactive,inactive,inactive,,inactive,inactive,inactive,inactive,inactive,,,,,,,
CCN(CC)c1ccc(C(=C2C=CC(=[N+](CC)CC)C=C2)c2ccc(S(=O)(=O)O)cc2S(=O)(=O)[O-])cc1,inactive,inactive,43.6 µM (active),inactive,8.63 µM (active),12.2 µM (active),19.5 µM (active),inactive,24.3 µM (active),,,,15.4 µM (active),,,,,,,
CC(=O)NNC(C)=O,,inactive,inactive,inactive,inactive,,inactive,inactive,inactive,inactive,inactive,inactive,inactive,,,,,,,
CC(CN(CCN(CC(C)OCCO)CC(C)OCCO)CC(C)OCCO)OCCO (centres undefined),inactive,inactive,inactive,inactive,inactive,,inactive,inactive,inactive,inactive,inactive,inactive,inactive,,,,,,,
CC(C)COC(=O)c1ccc(O)cc1,inactive,inactive,inactive,inactive,inactive,inactive,inactive,inactive,inactive,,,inactive,inactive,,,,,,,
O=C(/C=C/c1ccc([N+](=O)[O-])cc1)c1ccccc1,,inactive,inactive,inactive,inactive,inactive,inactive,,inactive,30.7 µM (active),,,inactive,,,,,,,
O=C(O)c1cccc(Oc2ccccc2)c1,inactive,inactive,inactive,inactive,inactive,inactive,inactive,,inactive,inactive,inactive,inactive,inactive,,,,,,,
CCCCCCC(O)CCCCCCCCCCC(=O)OC (centres undefined),inactive,inactive,inactive,inactive,inactive,inactive,inactive,inactive,inactive,inactive,,inactive,inactive,,,,,,,
COC(C)(C)OC,,inactive,inactive,inactive,inactive,,inactive,inactive,,,inactive,inactive,inactive,,,,,,,
CC(=O)OC(C)C[N+](C)(C)C (centres undefined),,inactive,inactive,inactive,inactive,inactive,inactive,inactive,inactive,inactive,,inactive,inactive,inactive,inactive,inactive,inactive,inactive,inactive,
CC[C@H]1OC(=O)[C@H](C)[C@@H](O[C@H]2C[C@@](C)(OC)[C@@H](O)[C@H](C)O2)[C@H](C)[C@@H](O[C@@H]2O[C@H](C)C[C@H](N(C)C)[C@H]2O)[C@](C)(O)C[C@@H](C)CN(C)[C@H](C)[C@@H](O)[C@]1(C)O,,inactive,inactive,inactive,inactive,inactive,inactive,,,inactive,inactive,,inactive,,,,,,,
O=C1NC(=O)c2cccc3cccc1c23,inactive,inactive,inactive,inactive,inactive,inactive,inactive,,inactive,inactive,inactive,inactive,inactive,,,,,,,
COC(=O)C1=C(C)NC(C)=C(C(=O)OC(C)(C)CN(C)CCC(c2ccccc2)c2ccccc2)C1c1cccc([N+](=O)[O-])c1 (centres undefined),inactive,inactive,inactive,inactive,,,inactive,,,,inactive,inactive,inactive,,19.6 µM (active),inactive,13.9 µM (active),,inactive,
Cc1cc([N+](=O)[O-])ccc1N,inactive,inactive,inactive,inactive,inactive,,inactive,,inactive,inactive,inactive,inactive,inactive,,,,,,,
O=C(CCS)OCC(COC(=O)CCS)(COC(=O)CCS)COC(=O)CCS,inactive,inactive,inactive,8.71 µM (active),inactive,,inactive,inactive,,,inactive,,,,,,,,,
C=C(C)c1ccccc1,inactive,inactive,inactive,inactive,inactive,,inactive,,inactive,inactive,inactive,inactive,inactive,,,,,,,
COc1ccc(C(=O)NCc2ccc(OCCN(C)C)cc2)cc1OC,,inactive,inactive,inactive,inactive,,inactive,inactive,,,inactive,,inactive,,,,,,,
CC(C)c1ccc(C#N)cc1,,inactive,inactive,,inactive,inactive,inactive,inactive,inactive,inactive,inactive,inactive,inactive,,,,,,,inactive
CCCOC(=O)c1c(Cl)c(Cl)c(Cl)c(Cl)c1C(=O)OCCC,,inactive,inactive,inactive,inactive,,inactive,inactive,inactive,inactive,,,inactive,,,,,,,
O=NN(CCCl)C(=O)NCCCl,,inactive,inactive,inactive,inactive,,inactive,,,,inactive,,inactive,inactive,inactive,inactive,inactive,inactive,inactive,
O=C(Oc1ccccc1)c1ccc2ccccc2c1O,inactive,inactive,inactive,inactive,inactive,,inactive,,inactive,0.864 µM (active),inactive,,inactive,,,,,,,
